# ± gives the uncertainty stated by the source.
# Tested on: Candidatus Liberibacter solanacearum in potato hairy roots
# Test: relative CLso titer (% of untreated control); higher = less inhibition of bacterial titer
# Conditions: 10 µM; 72 h
# Description: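 Primary screen of ~220 Spectrum collection (MicroSource) compounds at 10 µM (0.1% DMSO) on Candidatus Liberibacter solanacearum-infected potato hairy roots in multi-well plates (Gamborg B-5 medium, vacuum infiltrated, 21 °C, dark, 72 h). CLso titer was measured by qPCR of 16S rDNA normalised to potato RPL2 (2^-ddCq), pairwise-standardised against untreated controls, averaged over two biological replicates and expressed as % of untreated.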
row,SMILES,relative CLso titer [%]
1,Cn1nnnc1SCC1=C(C(=O)O)N2C(=O)[C@@H](NC(=O)[C@H](OC=O)c3ccccc3)[C@H]2SC1,86.7 ± 26
2,Cc1cc(C2CCCCC2)n(O)c(=O)c1,44.1 ± 7.6
3,COC1=CC(=O)C[C@@H](C)[C@]12Oc1c(Cl)c(OC)cc(OC)c1C2=O,67.3 ± 13
4,O=C(Oc1ccccc1C(=O)O)c1ccccc1O,124 ± 42
5,CO/N=C(\C(=O)N[C@@H]1C(=O)N2C(C(=O)O)=C(COC(N)=O)CS[C@H]12)c1ccco1,149 ± 29
6,COC(=O)C1=C(C)NC(C)=C(C(=O)OCCN(C)Cc2ccccc2)C1c1cccc([N+](=O)[O-])c1 (stereo not given),121 ± 15
7,CC(=O)OCC(=O)[C@H]1CC[C@H]2[C@@H]3CCC4=CC(=O)CC[C@]4(C)[C@H]3CC[C@]12C,104 ± 18
8,C=C1c2cccc(O)c2C(=O)C2=C(O)[C@]3(O)C(=O)C(C(N)=O)=C(O)[C@@H](N(C)C)[C@@H]3[C@@H](O)[C@H]12,79.1 ± 26
9,O=C(O)Cc1ccccc1Nc1c(Cl)cccc1Cl,151 ± 55
10,O=S(=O)(O)CCS,110 ± 3.6
11,CCCOc1cc(N)ccc1C(=O)OCCN(CC)CC,102 ± 10
12,CN(C)CCC=C1c2ccccc2COc2ccccc21,88.8 ± 1.1
13,CC(=O)N[C@@H](CS)C(=O)O,55.7 ± 25
14,COc1ccc(O)cc1,173 ± 58
15,Nc1ccc(S(=O)(=O)c2ccc(N)cc2)cc1,94.3 ± 19
16,CCCNC(=O)NS(=O)(=O)c1ccc(Cl)cc1,38.9 ± 4.5
17,C[C@@H]1C[C@H]2[C@@H]3CCC4=CC(=O)C=C[C@]4(C)[C@@]3(F)[C@@H](O)C[C@]2(C)[C@@]1(O)C(=O)CO,196 ± 16
18,CCCCOc1ccc(C(=O)CCN2CCCCC2)cc1,156 ± 14
19,CN(C)CCOC(c1ccccc1)c1ccccc1,55.8 ± 26
20,CN(CCOc1ccc(CC2SC(=O)NC2=O)cc1)c1ccccn1 (stereo not given),87.5 ± 30

row,SMILES,relative CLso titer [%]
1,Nc1ccc(C(=O)O)c(O)c1,73 ± 16
2,CN(C)CC[C@@H](c1ccc(Cl)cc1)c1ccccn1,48.1 ± 3.8
3,CC(C)(Sc1cc(C(C)(C)C)c(O)c(C(C)(C)C)c1)Sc1cc(C(C)(C)C)c(O)c(C(C)(C)C)c1,102 ± 13
4,C#C[C@]1(OC(C)=O)CC[C@H]2[C@@H]3CCC4=CC(=NO)CC[C@@H]4[C@H]3CC[C@@]21CC (mixture of isomers),64.9 ± 10
5,CN1CCN(CC(=O)N2c3ccccc3C(=O)Nc3cccnc32)CC1,56.9 ± 5.4
6,CCN(CC)CCOC(=O)C1(C2CCCCC2)CCCCC1,90.3 ± 40
7,Clc1ccc(CSC(Cn2ccnc2)c2ccc(Cl)cc2Cl)cc1 (stereo not given),111 ± 31
8,CC[C@H]1OC(=O)[C@H](C)[C@@H](O[C@H]2C[C@@](C)(OC)[C@@H](O)[C@H](C)O2)[C@H](C)[C@@H](O[C@@H]2O[C@H](C)C[C@H](N(C)C)[C@H]2O)[C@](C)(O)C[C@@H](C)C(=O)[C@H](C)[C@@H](O)[C@]1(C)O,197 ± 120
9,CC(C)CCCC(C)N (stereo not given),93.3 ± 14
10,CCN(CC)C(=S)SSC(=S)N(CC)CC,82.7 ± 6
11,CC1(C)S[C@@H]2[C@H](NC(=O)C(C(=O)O)c3ccccc3)C(=O)N2[C@H]1C(=O)O (stereo not given in full),43.3 ± 14
12,Cc1onc(-c2c(Cl)cccc2Cl)c1C(=O)N[C@@H]1C(=O)N2[C@@H]1SC(C)(C)[C@@H]2C(=O)O,145 ± 34
13,COc1ccc(CNc2nc(N3CCC[C@H]3CO)ncc2C(=O)NCc2ncccn2)cc1Cl,110 ± 46
14,CC(C(=O)O)c1cccc(C(=O)c2ccccc2)c1 (stereo not given),132 ± 34
15,CCOC(=O)c1cccc(N)c1,113 ± 8.9
16,CC(=O)OCC[N+](C)(C)C,96.2 ± 31
17,CCCCOc1ccc(OCCCN2CCOCC2)cc1,106 ± 37
18,CN(C)CCCN1c2ccccc2Sc2ccc(Cl)cc21,46.9 ± 8.8
19,CC(=O)O[C@]1(C(C)=O)CC[C@H]2[C@@H]3C=C(Cl)C4=CC(=O)[C@@H]5C[C@@H]5[C@]4(C)[C@H]3CC[C@@]21C,114 ± 4.7
20,Oc1ncnc2[nH]ncc12,82.5 ± 30
